Compound activity as filed in PubChem.
The list is not random: actives were taken first. Their share in the collection is about 0.5%.
Tat transport = E. coli Tat transport inhibition. 0.036% of 340,000 active. inhibition, % at 10 µM. E. coli MC4100 TorA-mCherry Tat export, fluorescence;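 active means mean replicate inhibition at least 50% and at least half of replicates individually reaching 50%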;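 further: exported cargo escapes ClpAP degradation while cytoplasmic cargo is degraded and loses fluorescence; 0% = median of neutral control wells and 100% = median of NaSCN control wells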
E coli growth-1 = reduces bacterial viability in AddAB counter-screen; AID 449728; E. coli V3065 growth, OD600 absorbance, 18 h; 0.27% of 330,000 active; inhibition, % at 11.9 µM;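 active means inhibition above the campaign's mean inhibition across all tested compounds plus 3 SD, cut at about 9.9% in these data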;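 further: uninfected addAB+ strain grown without phage in ampicillin broth; 0% = DMSO wells and 100% = ciprofloxacin 0.95 µg/ml wells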
phage Ecoli inh = E. coli growth loss with phage present | growth absorbance | inhibition, % at 11.9 µM | 0.26% of 360,000 active | AID 651602; in the data active means inhibition above about 11%
E coli growth-2 = E. coli growth inhibition. AID 1053175. Escherichia coli growth, OD600, 23 h; active compounds read low. OD600 absorbance (test concentration not listed). 0.21% of 330,000 active;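 active means OD600 absorbance below the run mean of sample wells minus 3.6 SD, in any replicate, cut at about 0.56 in these data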
AddAB inh = less growth of phage-infected E. coli with AddAB | E. coli expressing H. pylori AddAB, absorbance growth | inhibition, % at 11.9 µM | 0.29% of 330,000 active | AID 435030; in the data active means inhibition above about 12%;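 further: 0% = vehicle wells of infected cells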
AddAB confirm = growth loss of T4-infected E. coli expressing H. pylori AddAB, confirmed; shares compounds with AddAB inh; E. coli V3065 expressing H. pylori AddAB, T4 phage, OD; T4 phage with gene 2 nonsense mutations; inhibition, % at 11.9 µM; 64% of 880 active; AID 488942;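 active means mean inhibition above a set limit taken from the earlier primary screen, cut at about 13% in these data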;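 further: higher means less bacterial growth since AddAB block lets phage replicate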
RecBCD counter = reduces growth of phage-infected RecBCD+ E. coli, AddAB inhibitor counter-screen | shares compounds with AddAB inh | E. coli V66 + mutant T4 phage, OD growth | inhibition, % at 11.9 µM | 73% of 880 active;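 active means mean inhibition above the mean of solvent-only control wells plus 3 SD, cut at about 4% in these data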;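 further: optical density read after an 18 h incubation at 37 °C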
bact viab count = reduces bacterial viability, AddAB inhibitor counter-screen; inhibition, % at 11.9 µM; shares compounds with AddAB inh; 35% of 880 active; absorbance (AddAB counterscreen); in the data active means inhibition above about 25%
RecBCD conf = growth loss of phage-infected V66 E. coli, RecBCD confirmation screen; shares compounds with phage Ecoli inh; E. coli V66 + T4 2- phage, growth OD; inhibition, % at 11.9 µM; 45% of 890 active;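 active means mean inhibition over triplicates exceeding the hit threshold derived in the original primary screen, cut at about 11% in these data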
Ecoli viability = inhibits E. coli viability, flagging RecBCD hits as nonselective | inhibition, % at 11.9 µM | shares compounds with phage Ecoli inh | absorbance (OD) growth | 29% of 890 active; in the data active means inhibition above about 20%;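 further: E. coli strain V66 grown with compound alone and no phage infection; 0% = bacteria with DMSO vehicle only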
AddAB phage OD = growth loss of phage-infected AddAB E. coli, RecBCD counter-screen | shares compounds with phage Ecoli inh | E. coli expressing H. pylori AddAB + T4 phage, OD growth; gene 2 mutant T4, recBCD-deleted host | inhibition, % at 11.9 µM | 45% of 890 active;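 active means mean inhibition above the solvent-only control wells' mean plus 3 SD, cut at about 22% in these data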;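 further: higher means less bacterial growth from phage killing when AddAB is blocked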
* = called active by the depositor; i = inactive; . = no result shown; ! = a repeat was not active.

SMILES | Tat transport | E coli growth-1 | phage Ecoli inh | E coli growth-2 | AddAB inh | AddAB confirm | RecBCD counter | bact viab count | RecBCD conf | Ecoli viability | AddAB phage OD
O=C(NN=Cc1c(O)ccc2ccccc12)c1ccc2c(c1)OCO2 | -11 | 21* | 11* | 0.59 | 18* | 0 | 10* | -5 | 4 | 8 | 5
O=C(O)c1cn(C2CC2)c2cc(N3CCN(S(=O)(=O)c4ccc5c(c4)OCCO5)CC3)c(F)cc2c1=O | 12 | 97* | 93* | 0.082* | 99* | 98* | 98* | 101* | 102* | 102* | 103*
C[C@H]1c2cccc(O)c2C(O)=C2C(=O)C3(O)C(O)=C(C(N)=O)C(=O)[C@@H](N(C)C)[C@@H]3[C@@H](O)[C@@H]21 (stereo partly specified) | 152* | 97* | 101* | . | 96* | 101* | 100* | 101* | 103* | 104* | 104*
O=[N+]([O-])c1ccc(C=Nn2c(CO)nc3ccccc32)s1 | . | . | . | 0.71 | . | . | . | . | . | . | .
Cc1cc([N+](=O)[O-])ccc1-c1ccc(C2Nc3ccccc3C(=O)N2O)o1 (stereo unspecified) | 6 | 27* | 24* | 0.59 | 31* | 22* | 24* | 19 | 18* | 21* | 21
CCC(C)N1CCC2(CC1)N=c1c(c3c4c5c(C)c(O)c3c(O)c1=NC(=O)C(C)=CC=C[C@H](C)[C@H](O)[C@@H](C)[C@@H](O)[C@@H](C)[C@H](OC(C)=O)[C@H](C)[C@@H](OC)C=CO[C@@](C)(O5)C4=O)N2 (stereo partly specified) | 107* | 98* | 105* | . | 97* | 96* | 97* | 99* | 96* | 99* | 102*
O=C(Nc1cc(Cl)ccc1-n1cncn1)c1ccc([N+](=O)[O-])o1 | -7 | 32* | 16* | 0.58 | 99* | 92* | 12* | 57* | 9 | 12 | 98*
COc1ccc(CNC(=O)CC(C)=NNC(=O)c2ccc([N+](=O)[O-])cc2Cl)cc1 | . | . | . | 0.64 | . | . | . | . | . | . | .
c1ccc(-c2nnc(-c3ccccn3)nn2)nc1 | 1 | 5 | 1 | 0.67 | 4 | . | . | . | . | . | .
O=C(CNC(=O)c1ccccc1)N/N=C/c1ccc([N+](=O)[O-])o1 | 0 | 23* | 20* | . | 28* | 98* | 10* | 29* | 15* | 13 | 82*
CCOC(=O)c1ccc(-c2ccc(C3Nc4ccccc4C(=O)N3O)o2)cc1 (stereo unspecified) | 1 | 22* | 24* | 0.64 | 21* | 20* | 21* | 18 | 16* | 18 | 14
NC1CCN(c2c(F)cc3c(=O)c(C(=O)O)cn(C4CC4)c3c2Cl)C1 (stereo unspecified) | 149* | 98* | 99* | 0.066* | 97* | 102* | 100* | 102* | 101* | 101* | 99*
Cc1ccc(C(=O)NNC(=O)c2cc3ccccc3cc2O)cc1 | -11 | -1 | 7 | 0.66 | 11 | . | . | . | . | . | .
C=CCc1cccc(/C=N/NC(=O)CNc2ccccc2OC)c1O | 2 | 8 | 14* | . | 13* | 16* | 10* | 13 | 8 | 9 | 11
Cc1ccc(SCCn2nc(C(=O)O)c3ccccc3c2=O)cc1 | 13 | 2 | 1 | 0.74 | 5 | . | . | . | . | . | .
CCN(CC)c1ccc(/C=N/NC(=O)c2cccc(S(=O)(=O)Nc3ccccc3OC)c2)c(O)c1 | -4 | 33* | 28* | . | 32* | 21* | 26* | 19 | 19* | 24* | 28*
O=C(Nc1cccc(Cl)c1)Nc1cccc(Cl)c1 | -10 | 5 | 7 | 0.64 | 5 | . | . | . | . | . | .
O=C(NNC(=O)c1cc2cc(Br)ccc2oc1=O)c1ccc(O)cc1O | -4 | 23* | 18* | 0.69 | 24* | 11 | 14* | 13 | 3 | 6 | 8
CC1COc2c(N3CCN(C)CC3)c(F)cc3c(=O)c(C(=O)O)cn1c23 (stereo unspecified) | 117* | 98* | 98* | 0.061* | 99* | 100* | 100* | 101* | 101* | 102* | 102*
O=C(Cn1cnc2ccccc21)Nc1ccc(SC(F)F)cc1 | -29 | 13* | 17* | 0.55 | 15* | 7 | 13* | 10 | 6 | 9 | 11
Cc1[nH]c(N=Nc2ccccc2)nc1N=Nc1ccccc1 | -3 | 16* | 12* | . | 14* | 10 | 8.2* | 16 | 3 | 4 | 20
O=C(CN(c1ccccc1Cl)S(=O)(=O)c1ccccc1)NN=Cc1ccccc1C(=O)O | . | . | . | 0.67 | . | . | . | . | . | . | .
COc1ccc(S(=O)(=O)N2CCOC2CNC(=O)C(=O)NCCc2ccccc2)cc1OC (stereo unspecified) | -9 | -2 | 1 | 0.79 | -2 | . | . | . | . | . | .
CCn1cc(C(=O)O)c(=O)c2cc(F)c(N3CCN(C(=S)NC(=O)c4ccc(F)cc4)CC3)cc21 | 13 | 96* | 99* | 0.063* | 98* | 100* | 100* | 102* | 103* | 104* | 105*
C/C(C=NNC(=O)c1cc(C(C)(C)C)[nH]n1)=C\c1ccccc1 | . | . | . | 0.75 | . | . | . | . | . | . | .
O=c1c(O)c(-c2ccccc2)oc2ccccc12 | 0 | . | 10 | . | . | . | . | . | . | . | .
Cn1nnnc1N=N/C(=N/Nc1ccccc1)c1ccccc1 | -1 | 21* | 20* | . | 25* | 25* | 23* | 22 | 11* | 10 | 15
CCN1/C(=C/C(C)=C/c2sc3ccccc3[n+]2CC)Sc2ccccc21 | i | 38* | 14*! | 0.21* | 33* | 55* | 20* | 58* | 23* | 25* | 68*
Cc1ccc(-n2[nH]c(C)c(C=Nc3ccc(S(=O)(=O)Nc4nccs4)cc3)c2=O)cc1C | -6 | 8 | 9 | 0.64 | 11 | . | . | . | . | . | .
CN1CCN(C(c2ccc(F)cc2)c2ccc3cccnc3c2O)CC1 (stereo unspecified) | 1 | . | . | 0.69 | . | . | . | . | . | . | .
